Screening results as filed in PubChem BioAssay.
Pyk2 oligo antag = Pyk2 (human) oligomerization antagonism | z-score (the deposit names both 25 µM and 10 µM) | Q14289 | AID 1347419 | 99,000 compounds, 0.83% hits | Q293 cells, Pyk2 FERM NanoBiT luminescence; hits give low values;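 active = Z-score of -3 or lower, scaled per plate to the spread of control and sample wells; inactive = z-score above -3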;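 also: negative z-score means lost luminescence so less FERM oligomerization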
M1 antagonist = antagonists of rat M1 muscarinic receptor; CHO-M1 cells, Fluo-4 calcium, ACh EC80 antagonist mode; hits give low values; B-score at 10 µM; 64,000 compounds, 3.4% hits; AID 628;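 active = calcium fluorescence response, raw or row-and-column corrected B-score, differing from the plate sample mean either way at a set confidence level, mostly lower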
Target sequence (P08482 whole entry, looked up): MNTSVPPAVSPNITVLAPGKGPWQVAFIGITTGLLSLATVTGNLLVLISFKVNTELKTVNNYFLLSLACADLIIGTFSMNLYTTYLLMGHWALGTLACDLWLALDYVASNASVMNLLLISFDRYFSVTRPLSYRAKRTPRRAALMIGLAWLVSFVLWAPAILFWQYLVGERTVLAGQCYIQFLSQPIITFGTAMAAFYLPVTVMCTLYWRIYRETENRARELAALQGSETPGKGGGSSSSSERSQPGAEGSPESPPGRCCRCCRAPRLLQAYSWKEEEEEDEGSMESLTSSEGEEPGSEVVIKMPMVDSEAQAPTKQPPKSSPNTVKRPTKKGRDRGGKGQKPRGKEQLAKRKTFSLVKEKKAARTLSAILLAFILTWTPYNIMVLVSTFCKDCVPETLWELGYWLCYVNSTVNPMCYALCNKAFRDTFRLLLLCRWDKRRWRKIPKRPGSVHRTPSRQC
Cav32 inh = inhibitors of human Cav3.2 T-type calcium channel; Cav3.2-expressing cells, Fluo-4 calcium fluorescence FDSS; hits give low values; B-score at 10 µM; 100,000 compounds, 4% hits; AID 449739;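 active = single-dose well whose peak fluorescence ratio is a statistical outlier from its plate by either plate-standardised score or position-corrected B-score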
M1 ag = activates the M1 muscarinic receptor; B-score at 10 µM; CHO-M1 cells, Fluo-4 calcium fluorescence, agonist mode; hits give high values; AID 626; 64,000 compounds, 3% hits;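 active = fluorescence rise, raw or as B-score row- and column-corrected plate score, outside the 99.7% band of its plate's samples, either direction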
The depositor's hits bear a star; nt = no result given. This is a sample that favours compounds with a hit; in the whole collection about 7.1% have one here.

SMILES | Pyk2 oligo antag | M1 antagonist | Cav32 inh | M1 ag
CCOC(=O)C1C(=O)NC(SC)=C(C#N)C1c1ccccc1F (centres undefined) | -1.61 | 0.353 | -4.85* | -0.639
COc1ccc(-c2nnc(NC(=O)c3cc(Cl)ccc3Cl)o2)cc1 | nt | -0.363 | -5.24* | 0.44
Cc1ccc(C(O)P(=O)(OC2CCCCC2)OC2CCCCC2)cc1 (centres undefined) | 0.63 | nt | -4.21* | nt
CC1(C)Cc2c(cnn2-c2ccccc2)C(=O)/C1=N\NC(=O)c1ccccc1O | -0.22 | nt | -1.84 | nt
CCC(C)(C)n1nnnc1C(c1ccc(C)cc1)N1CCN(Cc2ccc3c(c2)OCO3)CC1 (centres undefined) | -1.41 | nt | -4.44* | nt
COc1ccc(C(c2nnnn2Cc2cccs2)N2CCN(c3ccccc3F)CC2)cc1 (centres undefined) | -3.87* | -0.121 | -3.42* | 0.0127
Cc1cc(S(=O)(=O)N2CCN(c3ccccc3C)CC2)ccc1F | -3.59* | 0.411 | -2.17 | -0.652
CC(C)c1ccc2c(c1)C(c1ccc(N3CCOCC3)cc1)=NNC(c1cccs1)=N2 | -0.51 | nt | -5.05 | nt
O=C(CN1CCCCC1)Nc1ccc(NC(=O)c2ccccc2Cl)cc1Cl | -0.55 | nt | nt | nt
Cc1ccc(Nc2nnc(SCC(=O)Nc3cccnc3Cl)s2)cc1C | -0.84 | nt | nt | nt
COC(=O)CN(c1nc(C)c(Br)c(OC)n1)S(=O)(=O)c1ccc(C)cc1 | -1.75 | -0.0947 | -5.48* | 0.212
COc1cc(OC)c2c3c(c(C4CCCCC4)nc2c1)CCC3 | nt | nt | 0.436 | nt
COc1ccc(C(=O)Nc2cccc(C)c2)cc1S(=O)(=O)N1CCOCC1 | 1.16 | 0.00844 | 1.16 | -0.12
O=C1CSC(c2cn(-c3ccccc3)nc2-c2ccccc2)N1Cc1ccco1 (centres undefined) | -1.59 | -0.299 | -4.73* | -0.0319
C#CCn1c(S(=O)(=O)Cc2ccc(OC)cc2)nc(-c2ccccc2)c1-c1ccccc1 | -3.05* | nt | -5.14* | nt
O=C(NCC(c1ccco1)N1CCN(c2ccc(F)cc2)CC1)OCc1ccccc1 (centres undefined) | -3.03* | nt | nt | nt
CCOc1ccccc1CNC(=O)c1cc2oc3ccccc3c2n1CC | -2 | nt | -5.04* | nt
O=C1CN(C(=O)c2ccc(Br)o2)C(c2ccccc2)c2cc(Br)ccc2N1 (centres undefined) | nt | 0.126 | nt | 2.36
CC1CCCN(C(=O)CSc2cnc3ccccc3n2)C1 (centres undefined) | 0.36 | nt | 0.536 | nt
O=C(c1cccc(Cl)c1)N1CCN(Cc2ccccc2F)CC1 | 0.61 | 0.858 | 0.132 | 0.217
COc1cc(OC)c(-c2nn3c(-c4ccco4)nnc3s2)cc1OC | -0.25 | -1.84 | 2.32 | 4.36*
COc1cccc(/C=N\NC(=O)c2sc(N)nc2C)c1OC | -0.04 | nt | 0.679 | nt
Cc1cc(C)c(NC(=O)C(C)c2cccc(C(=O)c3ccccc3)c2)c(C)c1 (centres undefined) | -0.51 | nt | -5.51* | nt
O=C(NC1CCCCC1)N1CCSC1=Nc1ccccc1 | -0.38 | -0.336 | -3.99* | 0.425
COc1ccccc1-c1cc(C(=O)N/N=C/C=C/c2ccccc2[N+](=O)[O-])c2ccccc2n1 | -0.95 | nt | -4.07* | nt
SMILES | Pyk2 oligo antag | M1 antagonist | Cav32 inh | M1 ag
CC(C)(C)NC(=O)CSC(=Nc1cccc(F)c1)NC#N | -0.47 | nt | 0.0832 | nt
CC(O)(CC(=O)O)CC(=O)O | nt | nt | -0.00207 | nt
Cn1cccc1/C=C1\SC(=O)N(c2ccccc2)C1=O | -0.5 | nt | nt | nt
C/C(=N\OCC(=O)N/N=C/c1ccccc1O)c1cccs1 | -0.03 | nt | -4.27* | nt
CCC(C)(C)n1nnnc1C(c1ccc(C)cc1)N(Cc1ccco1)Cc1cccs1 (centres undefined) | -0.77 | nt | -5.77* | nt
CC1CCN(c2nc3c(c(=O)n(C)c(=O)n3C)n2CCSc2nc3ccccc3s2)CC1 | -1 | -0.643 | -1.27 | -0.306
O=C(CCCn1c(=S)[nH]c2ccccc2c1=O)N1CCN(c2cccc(Cl)c2)CC1 | -3.02* | nt | -0.12 | nt
O=C(NCc1ccccc1)c1c(O)c2cccc3c2n(c1=O)CCC3 | -0.67 | -0.646 | -2.31 | 0.0837
Cc1ccc(NC(=O)c2oc3ccccc3c2NC(=O)c2ccc3c(c2)OCO3)cc1 | -1.25 | -0.363 | -0.43 | 0.358
CCn1c(=N)c(C(=O)NC)cc2c(=O)n3cccc(C)c3nc21 | 0.07 | -1.5 | nt | -1.61
CCN(CC)S(=O)(=O)c1ccc2oc(C(=O)NCC3COc4ccccc4O3)c(C)c2c1 (centres undefined) | -0.77 | -0.497 | nt | 0.1
O=C(Nc1ccc(O)cc1)c1ccc(C(=O)c2ccccc2)o1 | -3.25* | -0.242 | -0.309 | 1.78
CCCC(c1nnnn1CC1CCCO1)N1CCN(c2nc3ccccc3s2)CC1 (centres undefined) | -2.41 | nt | -0.622 | nt
CCCC(=O)OC1CC(C)N(C(=O)c2ccccc2)c2ccc(C)cc21 (centres undefined) | -0.94 | nt | -4.45* | nt
CCC1CCCCN1c1nc2c(c(=O)n(C)c(=O)n2C)n1CCSc1nc2ccccc2o1 (centres undefined) | nt | -0.712* | nt | 0.195
Cc1cc(C)nc(N(C#N)CCOc2ccc(Cl)cc2)n1 | -4.24* | nt | -1.27 | nt
O=C(C1CCCN(S(=O)(=O)Cc2ccccc2)C1)N1CCC(Cc2ccccc2)CC1 (centres undefined) | -1.06 | nt | -5.54* | nt
CCCOc1cccc(C(=O)Nc2cccc(NC(=O)c3ccco3)c2)c1 | -1.08 | -0.259 | -2.95 | 5.98*
Cc1cc(NC(=O)Cn2nc3c(cc2=O)CCCC3)ccc1Br | 1.31 | -0.423 | -6.16* | -0.511
CCCc1[nH][nH]c(=O)c1C(c1ccccc1)C(C#N)C#N (centres undefined) | 0.85 | 1.22* | 0.000842 | 0.0239
COc1ccc(NC(=S)Nc2cccc(S(=O)(=O)N3CCCCC3)c2)cc1 | -0.09 | nt | nt | nt
CCC(C)/C=C/C1=CC2=C(Cl)C(=O)C3(C)OC(=O)C(C(=O)C(C)C(C)O)C3C2=CO1 (centres undefined) | nt | nt | -0.0178 | nt
COc1ccc(N(C(=O)c2ccn[nH]2)C(C(=O)NC(C)(C)C)c2ccc(F)cc2)cc1 (centres undefined) | -0.61 | nt | -1.62 | nt
COc1ccc(S(=O)(=O)Nc2ccc(C(F)(F)F)cc2)cc1OC | -3.38* | 0 | -4.77* | -0.672
CC[C@@H]1CC=C[C@H]2[C@H]1C(=O)N(Cc1ccccc1)[C@H]2c1cc(C)ccc1F | nt | nt | -0.562 | nt
SMILES | Pyk2 oligo antag | M1 antagonist | Cav32 inh | M1 ag
COc1cccc(COc2ccc3c(C)c(Cc4ccccc4)c(=O)oc3c2)c1 | -0.49 | nt | -3.68* | nt
Nc1c(-c2ccccc2)cnn1C1CCS(=O)(=O)C1 (centres undefined) | 3.3 | nt | 0.205 | nt
CCN(Cc1ccccc1)C(c1cc2ccc(C)cc2[nH]c1=O)c1nnnn1CCOC (centres undefined) | 1.32 | nt | -3.18 | nt
Cc1ccc(C)c(S(=O)(=O)N2CCN(CC(=O)NC(=O)NCc3ccccc3)CC2)c1 | -1.08 | 0.12 | -4.04 | -0.053
Cc1ccccc1NC(=O)c1ccc(-c2ccc(Cl)cc2Cl)o1 | -0.23 | nt | -7.49* | nt
C=CCn1c(-c2cccnc2Cl)nc2cc(Cl)c(Cl)cc21 | -3.26* | nt | -2.07 | nt
COC(=O)c1cc(C#N)c(NCc2ccccc2)nc1C | 0.59 | nt | 0.0626 | nt
COc1cc(C2C(C#N)=C(N)Oc3n[nH]c(C)c32)ccc1OC(=O)c1ccccc1 (centres undefined) | 0.27 | nt | 0.552 | nt
